A short description of assay [1]: NCI Yeast Anticancer Drug Screen. Data for the rad50 strain (AID 155).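 Note: 0% = growth of vehicle-only cultures of the same strain.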 To be noted: S. cerevisiae rad50 strain growth inhibition, stronger effect = higher value. The method in brief: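 Vehicle-treated cultures provide the reference for the growth inhibition reported for compound-exposed, repair-deficient yeast.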
Assay [2] is described as follows: NCI Yeast Anticancer Drug Screen. Data for the mec2-1 strain (AID 157). To be noted: S. cerevisiae mec2-1 strain, stronger effect = higher value. The gist of the method:
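Each compound was tested on mec2-1 yeast, a strain altered in DNA damage repair or cell cycle control. Growth inhibition is reported relative to vehicle.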

Assay [3] in a line: NCI Yeast Anticancer Drug Screen. Data for the sgs1 mgt1 strain (AID 161).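 Note: 0% = growth of cultures given vehicle only.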 To be noted: S. cerevisiae sgs1 mgt1 strain, stronger effect = higher value. The method in brief:
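Inhibition of yeast growth, normalised to vehicle-treated controls, is reported for a strain bearing genetic alterations in DNA damage repair.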

Assay [4] can be described thus: NCI Yeast Anticancer Drug Screen. Data for the cln2 rad14 strain (AID 165).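 Note: 0% = growth equal to vehicle treated cultures.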 To be noted: S. cerevisiae cln2 rad14 strain, stronger effect = higher value. The gist of the method: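 Test compounds were added to cln2 rad14 yeast cultures; inhibition of growth was then determined by comparison with vehicle treatment.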
Assay [5] can be described thus: NCI Yeast Anticancer Drug Screen. Data for the bub3 strain (AID 167). To be noted: S. cerevisiae bub3 mutant strain, stronger effect = higher value. The gist of the method:
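Mutant yeast screening strain plus compound; vehicle-treated cultures serve as the 0% inhibition reference.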

Assay [6] is described as follows: NCI Yeast Anticancer Drug Screen. Data for the mlh1 rad18 strain (AID 175). To be noted: S. cerevisiae mlh1 rad18 strain growth inhibition, stronger effect = higher value. The gist of the method: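 Inhibition values reflect reduced growth of mutant yeast versus vehicle-treated controls following compound exposure; the mutations affect DNA damage repair.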
Setting [7] is: at 5.0 µM (retest, dose inferred, filed as 0.5).
[8] abbreviates: at 50.0 µM (retest, dose inferred, filed as 5.0).

Structures are written as SMILES. Values joined by “and” are separate entries in the source; they are usually repeats but may differ in a detail not shown here. Identical values can stand only once. The panel holds about 79,000 compounds, 15% with a hit somewhere; the sample as a whole holds those more often. A structure can be active in one record and inactive in another. Active and inactive are the calls of the source. Cut-off read from the data, not from the text of the source: active = growth inhibition above about 70%; inactive = the rest.

This is an account of results in PubChem BioAssay (NCI).

Regarding `S=C=Nc1cccc(Cl)c1`, the growth inhibition in assay [1] (setting [7]) is -17% (inactive); in assay [1] (setting [8]), 84% (active); in assay [1] (at 50.0 µM), 85.2% (active); in assay [2] (setting [7]) it was -7% (inactive); in assay [2] (setting [8]), 90% (active); in assay [2] (at 50.0 µM) it was 86% (active). Further, the growth inhibition in assay [3] (setting [7]) was -10% (inactive); in assay [3] (setting [8]), 90% (active); in assay [3] (at 50.0 µM), 88.8% (active); in assay [4] (setting [7]), 35% (inactive); in assay [4] (setting [8]) it was 65% (inactive); in assay [4] (at 50.0 µM), 80.3% (active). Further, the growth inhibition in assay [5] (setting [7]) was 7% (inactive); in assay [5] (setting [8]), 89% (active); in assay [5] (at 50.0 µM), 85.2% (active); in assay [6] (setting [7]), 2% (inactive); in assay [6] (setting [8]), 89% (active); in assay [6] (at 50.0 µM), 79.3% (active).
As to `Ic1cccc2c1[se]c1ccccc12`, the growth inhibition in assay [1] (setting [7]) is -8% (inactive); in assay [1] (setting [8]), 22% (inactive); in assay [1] (at 50.0 µM), 25.2% (inactive); in assay [2] (setting [7]) it was 8% (inactive); in assay [2] (setting [8]), 20% (inactive); in assay [2] (at 50.0 µM), -4.05% (inactive). Moreover, the growth inhibition is 0% (inactive) in assay [3] (setting [7]); 40% (inactive) in assay [3] (setting [8]); 6.7% (inactive) in assay [3] (at 50.0 µM); 5% (inactive) in assay [4] (setting [7]); -28% (inactive) in assay [4] (setting [8]); -27.8% (inactive) in assay [4] (at 50.0 µM). Also, the growth inhibition in assay [5] (setting [7]) was -3% (inactive); in assay [5] (setting [8]), 27% (inactive); in assay [5] (at 50.0 µM) it was -11.3% (inactive); in assay [6] (setting [7]), 9% (inactive); in assay [6] (setting [8]), 75% (active); in assay [6] (at 50.0 µM), 2.15% (inactive).
For the molecule `CC1CCC2(OC1)OC1CC3C4CC=C5CC(OC6OC(CO)C(OC7OC(C)C(OC8OC(C)C(O)C(O)C8O)C(O)C7O)C(O)C6OC6OC(C)C(O)C(O)C6O)CCC5(C)C4CCC3(C)C1C2C` (stereo unspecified), the growth inhibition in assay [1] (setting [7]) was 100% (active); in assay [1] (setting [8]) it was 94% (active); in assay [1] (at 50.0 µM), 87.3% (active); in assay [2] (setting [7]), 99% (active); in assay [2] (setting [8]) it was 96% (active); in assay [2] (at 50.0 µM) it was 81.5% (active). For the same molecule, the growth inhibition in assay [3] (setting [7]) is 99% (active); in assay [3] (setting [8]) it was 95% (active); in assay [3] (at 50.0 µM) it was 84% (active); in assay [4] (setting [7]), 99% (active); in assay [4] (setting [8]) it was 95% (active); in assay [4] (at 50.0 µM), 86.7% (active). The growth inhibition in assay [5] (setting [7]) is 99% (active); in assay [5] (setting [8]) it was 95% (active); in assay [5] (at 50.0 µM), 89.2% (active); in assay [6] (setting [7]), 98% (active); in assay [6] (setting [8]), 91% (active); in assay [6] (at 50.0 µM), 86.5% (active).
Regarding `CCOP(=O)(OCC)/C(C#N)=C/c1cccc(Cl)c1`, the growth inhibition is 1% (inactive) in assay [1] (setting [7]); 94% (active) in assay [1] (setting [8]); 90.5% (active) in assay [1] (at 50.0 µM); -1% (inactive) in assay [2] (setting [7]); 96% (active) in assay [2] (setting [8]); 91.8% (active) in assay [2] (at 50.0 µM). In addition, the growth inhibition was 5% (inactive) in assay [3] (setting [7]); 94% (active) in assay [3] (setting [8]); 90.8% (active) in assay [3] (at 50.0 µM); 14% (inactive) in assay [4] (setting [7]); 94% (active) in assay [4] (setting [8]); 88.2% (active) in assay [4] (at 50.0 µM). The growth inhibition was -6% (inactive) in assay [5] (setting [7]); 96% (active) in assay [5] (setting [8]); 89.8% (active) in assay [5] (at 50.0 µM); 6% (inactive) in assay [6] (setting [7]); 96% (active) in assay [6] (setting [8]); 89.3% (active) in assay [6] (at 50.0 µM).
With `Cc1ccc(C(=O)CCl)c(C)c1`, the growth inhibition in assay [1] (setting [7]) is 11% (inactive) and 16% (inactive); in assay [1] (setting [8]), 99% (active) and 94% (active); in assay [1] (at 50.0 µM) it was 96.4% (active) and 87.7% (active); in assay [2] (setting [7]), 23% (inactive) and 18% (inactive); in assay [2] (setting [8]), 99% (active) and 92% (active); in assay [2] (at 50.0 µM), 98.2% (active) and 91.6% (active). For the same molecule, the growth inhibition in assay [3] (setting [7]) is 25% (inactive) and 11% (inactive); in assay [3] (setting [8]), 99% (active) and 55% (inactive); in assay [3] (at 50.0 µM) it was 94.7% (active) and 96.1% (active); in assay [4] (setting [7]), 15% (inactive) and 17% (inactive); in assay [4] (setting [8]), 97% (active) and 83% (active); in assay [4] (at 50.0 µM), 87.3% (active) and 71.6% (active). In addition, the growth inhibition in assay [5] (setting [7]) was 8% (inactive) and 2% (inactive); in assay [5] (setting [8]), 99% (active) and 97% (active); in assay [5] (at 50.0 µM), 91.8% (active) and 90.2% (active); in assay [6] (setting [7]), 28% (inactive) and 7% (inactive); in assay [6] (setting [8]), 99% (active); in assay [6] (at 50.0 µM) it was 97.7% (active) and 97.1% (active).
For the molecule `CCOc1ccc(/C=C/[N+](=O)[O-])cc1[N+](=O)[O-]`, the growth inhibition is 11% (inactive) in assay [1] (setting [7]); 98% (active) in assay [1] (setting [8]); 95.6% (active) in assay [1] (at 50.0 µM); 7% (inactive) in assay [2] (setting [7]); 99% (active) in assay [2] (setting [8]); 99.6% (active) in assay [2] (at 50.0 µM). Further, the growth inhibition was 9% (inactive) in assay [3] (setting [7]); 99% (active) in assay [3] (setting [8]); 99.5% (active) in assay [3] (at 50.0 µM); 16% (inactive) in assay [4] (setting [7]); 99% (active) in assay [4] (setting [8]); 99% (active) in assay [4] (at 50.0 µM). For the same molecule, the growth inhibition in assay [5] (setting [7]) was 9% (inactive); in assay [5] (setting [8]), 99% (active); in assay [5] (at 50.0 µM), 99.3% (active); in assay [6] (setting [7]), 12% (inactive); in assay [6] (setting [8]), 99% (active); in assay [6] (at 50.0 µM), 99.3% (active).
With `[I][Hg][CH2]C1COCC([CH2][Hg][I])O1` (stereo unspecified), the growth inhibition in assay [1] (setting [7]) is 0% (inactive); in assay [1] (setting [8]) it was 5% (inactive); in assay [1] (at 50.0 µM) it was 98.7% (active); in assay [2] (setting [7]), 4% (inactive); in assay [2] (setting [8]) it was 6% (inactive); in assay [2] (at 50.0 µM), 99.5% (active). Further, the growth inhibition is 0% (inactive) in assay [3] (setting [7]); 9% (inactive) in assay [3] (setting [8]); 99.2% (active) in assay [3] (at 50.0 µM); -1% (inactive) in assay [4] (setting [7]); 7% (inactive) in assay [4] (setting [8]); 98.2% (active) in assay [4] (at 50.0 µM). The growth inhibition was 5% (inactive) in assay [5] (setting [7]); -8% (inactive) in assay [5] (setting [8]); 99.5% (active) in assay [5] (at 50.0 µM); 0% (inactive) in assay [6] (setting [7]); 7% (inactive) in assay [6] (setting [8]); 99.2% (active) in assay [6] (at 50.0 µM).
